This is a sample that favours compounds with a hit; in the whole collection about 3% have one here.
TRb-SRC2 inh – inhibitors of human thyroid hormone receptor beta-SRC2 interaction; AID 1469; TRbeta-SRC2 peptide binding, fluorescence polarization; receptor liganded with 1 µM T3; Potency, µM (highest dose often 106 µM), without a hit: top-dose activity change, negative = inhibition, usual class: inhibitors; P10828; 280,000 tested, 0.065% active;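 also: plate controls were bound peptide for no effect and peptide without receptor for full effect; nearly all actives have a fitted effect of over 50% in size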
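Assay buffer: 20 mM Tris-HCl, 100 mM NaCl, 10% glycerol, 1 mM EDTA, 0.01% NP-40, 1 mM DTT, 1 uM T3, 5% DMSO; TRb LBD 0.6 uM, Texas Red SRC2 20 nM; FP after 5 hr.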
Tau ThT inhib – tau fibrillization inhibition (ThT binding). 270,000 tested, 2.1% active. Potency, µM (titrated, usually from 57.4 µM), for inactives: top-dose activity, negative = inhibition, most hits filed as inhibitors. P10636. recombinant tau K18 P301L, heparin-induced fibrillization, ThT fluorescence; also: nearly all actives have a fitted effect of over 55% in size
Target sequence (P10636 561-689 P618L limits assumed): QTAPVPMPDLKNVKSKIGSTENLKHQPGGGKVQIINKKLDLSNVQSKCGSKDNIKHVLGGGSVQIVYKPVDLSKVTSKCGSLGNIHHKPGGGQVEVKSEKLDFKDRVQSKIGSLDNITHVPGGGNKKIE
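K18 P301L tau (15 uM + 0.24 uM Alexa 594-tagged), heparin 20 uM, NaOAc pH 7, 6 h 37 C; ThT 30 uM, 1 h RT, ex 450/em 510 nm.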
Tau fluor cs – counter-screen for tau fibril formation inhibitors; tau K18 P301L Alexa594 fluorescence, heparin fibrillization; Potency, µM (titrated, usually from 57.7 µM), inactives show at the top dose activity change, negative = decrease; 280,000 tested, 0.93% active; AID 1463; also: nearly all actives have a fitted effect of over 55% in size
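Human tau K18 P301L (15 uM unlabeled, 0.24 uM Alexa 594-labeled) in 100 mM sodium acetate pH 7 with 20 uM heparin, 6 hr at 37 C. ThT 30 uM added, 1 hr ambient; Alexa 594 FP and total fluorescence read at 555/632 nm.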
TR SRC2 fluor cs – alters Texas Red total fluorescence, flagging assay interference; TRb/SRC2 Texas Red total fluorescence interference; Potency, µM (titrated, usually from 106 µM), for inactives: top-dose fluorescence change, negative = quenching; 280,000 tested, 0.29% active; active = well fitted curve in either direction with a large enough effect; inconclusive = small, poorly fitted or top-dose-only effect
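Human TRb ligand-binding domain at 0.6 uM with 20 nM Texas Red SRC2 peptide in Tris buffer containing 1 uM T3 and 5% DMSO, incubated with compound 5 h at ambient temperature. Total fluorescence (555/632 nm) calculated as parallel + 2 × perpendicular.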
Tau fibril FP – inhibitors of human tau fibril formation | P10636 | K18 P301L tau heparin fibrillization, Alexa594 FP, 6 h | Potency, µM (titrated, usually from 57.7 µM), for inactives: at the top dose activity, negative = inhibition, most hits filed as inhibitors | 280,000 tested, 0.39% active | AID 1468; also: nearly all actives have a fitted effect of over 55% in size
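Human K18 P301L fragment (15 uM unlabeled plus 0.24 uM Alexa 594-labeled) in 100 mM sodium acetate pH 7 with compound, aggregation induced by 20 uM heparin for 6 hr at 37 C. ThT (30 uM) added for 1 hr, then Alexa 594 FP read.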
* hit, by the source's call; u = inconclusive; x = no result given; [ ] = another dose, or the depositor's remark. Unless noted, calls follow the shape of the dose curve; as a rule, active = well fitted curve in the direction sought with a large enough effect; inconclusive = small, poorly fitted or top-dose-only effect, or another doubt; inactive = no such curve, though single readings can be large; an effect the other way counts as inactive or inconclusive. Unless noted, % is scaled to controls: 0 for no effect and ±100 for the full control effect; potency is read from the fitted curve at half-maximal effect.

SMILES	TRb-SRC2 inh	Tau ThT inhib	Tau fluor cs	TR SRC2 fluor cs	Tau fibril FP
Nc1c(C(=O)c2ccccc2)sc2snc(SCC(=O)c3ccccc3)c12	-3%	7.9µM*	u	-10%	u
CC1=NN(c2ccccc2)C(=O)/C1=C\c1ccc(Oc2ccc([N+](=O)[O-])cc2[N+](=O)[O-])cc1	-22%	14µM*	14µM*[quencher]	-7%	u
N#CC12COC3(CCCCC3C1(C#N)C#N)OC2=N (stereo not given)	-5%	14µM*	-22%	1%	u
COC(=O)CCC(=O)OC1(C)C(=O)C2=CN(C(CO)CO)C(c3ccc(OC)cc3)=CC2=C(Br)C1=O (stereo not given)	u	4µM*	-21%[11.6 µM]	-4%[11.2 µM]	u
CCn1c(C(=O)N2CCC(C(=O)NCCc3ccc(OC)cc3OC)CC2)cc2sccc21	-10%	u	-20%	22µM*[quencher]	5%
CCCn1cc(S(=O)(=O)c2cc(C)ccc2C)c(=O)c2cc(F)c(N3CCOCC3)cc21	u	-5%	1%	25µM*[quencher]	11%
O=C1/C(=C/c2ccc(O)c([N+](=O)[O-])c2)SC(=S)N1Cc1ccccc1	1%	7.1µM*	u	0%	3%
COc1ccc(/C=N/N(Cc2ccccc2)c2ccccc2)cc1O	1%	u	14µM*[quencher]	-3%	u
COC(=O)C1=C[C@@H](C(=O)OC)[C@@H]2C3=C(C(=O)[C@@]2(CC(C)C)NC(=O)c2ccccc2)[C@H](C)n2c(=O)n(-c4ccccc4)c(=O)n2[C@@H]3C1	5%	x	x	-2%	x
CC1N(C)c2cc(NC(=O)c3ccco3)ccc2C1(C)C (stereo not given)	u	u	28µM*[fluorescent]	45µM*[fluorescent]	u
O=C1N=c2ccccc2=C1c1sc(=S)n(NC(=O)c2cccc(O)c2)c1O	-3%	u	u	-4%	u
N=c1c[n+](N2CCOCC2)[n-]o1	6%	13µM*	-20%	-3%	u
COc1cc2cc3c4cc(OC)c(OC)cc4cc[n+]3c(C)c2cc1OC	2%	u	-13%	-2%	-7%
N#C/C(=C\C1=C(N2CCOCC2)C(=C/c2cccc([N+](=O)[O-])c2)/CC1)C(=O)Nc1ccccc1F	2%	2.2µM*	8%	2%	u
CC1(C)CC(=O)C(C(c2ccco2)C2C(=O)CC(C)(C)CC2=O)C(=O)C1	-2%	28µM*	-24%	1%	u
O=C(CC1NCCNC1=O)Nc1ccccc1F (stereo not given)	-2%	1%	-8%	2%	1%
O=C(Nc1ccc(N2CCOCC2)cc1)c1cc2ccccc2o1	1%	5.6µM*	-27%	-9%	2%
Cc1nnc(N/N=C/c2cccc(OCc3ccc(Cl)c(Cl)c3)c2)n1N	7%	13µM*	25µM*[quencher]	0%	-13%
O=C(/C=C/c1ccc(O)c(O)c1)OC1C[C@](O)(C(=O)O)C[C@@H](O)[C@H]1O (stereo not given in full)	-2%	x	x	-3%	x
Cc1ccc(NC2=C/C(=N\S(=O)(=O)c3cccs3)c3ccccc3C2=O)c(C)c1	-27%	u	u	-2%	2%
COc1ccc(N2CCN(CCCNC(=O)c3cc(Nc4ccc(OC)cc4OC)nc4ccccc34)CC2)cc1	-4%	18µM*	16µM*[quencher]	-7%	11%
COc1ccc(CC(C)NS(=O)(=O)c2ccc3c(c2)CCN3S(C)(=O)=O)cc1OC (stereo not given)	-5%	1%	-3%	7.1µM*[quencher]	1%
CCC(C)C(=O)N1c2ccccc2C(=C2SC(C(=O)OC)=C(C(=O)OC)S2)C(=S)C1(C)C (stereo not given)	-10%	4µM*	u	1%	u
CC(C)=C1C(=O)NN(c2ccc(F)c(Cl)c2)C1=O	-4%	u	-19%	-2%	7%
CCCCCC(=O)Nc1ccc2ccccc2c1	3%	-2%	-3%	1%	-2%
COc1ccc2c(c1)Cc1sc(NC(=O)c3cccs3)nc1-2	u	13µM*	u	-6%	u
O=[N+]([O-])c1ccccc1-c1ccc(/C=N/n2cnnc2)o1	5%	u	-6%	-3%	3%

Screening data from PubChem BioAssay.
